Results published in PubChem BioAssay (Tox21).
Records with an inconclusive call do not appear. Activity calls are given as the source filed them. Calls follow the shape of the dose curve; as a rule, active = well fitted curve in the direction sought with a large enough effect in the repeat runs; inconclusive = weak or mixed curves; inactive = no such curve, though single readings can be large; an effect the other way counts as inactive or inconclusive.

What was measured:
[1] = qHTS RealTime-Glo MT Cell Viability Assay in HepG2 cells - 40 hour (AID 1224870); also: nearly all actives have a fitted effect of over 50% in size
Outline: (§1)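 HepG2 cells mixed with RealTime-Glo MT reagents (NanoLuc plus cell-permeant prosubstrate) were seeded at 600 cells/well, incubated 5 h at 37 C/5% CO2, then pinned with compounds in DMSO; nonlytic luminescence tracked viability during 40 h treatment.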

[2] = A CellTox Green Cytotoxicity Assay to monitor cytotoxicity in HEK293 cells - 40 hour (AID 1224871); also: nearly all actives have a fitted effect of over 45% in size
Outline: (§2)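 Read-out: fluorescence of a cell-impermeant cyanine dye staining DNA of dead cells, proportional to cytotoxicity. HEK293, 600 cells/well with reagent, compound (23 nL DMSO) added after 5 h; reads at 0, 8, 16, 24, 32, 40 h.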

[3] = qHTS RealTime-Glo MT Cell Viability Assay in HEK293 cells - 16 hour (AID 1224872); also: top concentration of the series differs between compounds; nearly all actives have a fitted effect of over 50% in size
Outline: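 Viability tracked continuously by luminescence as live cells reduce a prosubstrate for NanoLuc; HEK293 cells preincubated 5 h, compound-treated at 37 C, and read at 0, 8, 16, 24, 32 and 40 h.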

[4] = qHTS RealTime-Glo MT Cell Viability Assay in HepG2 cells - 8 hour (AID 1224873); also: nearly all actives have a fitted effect of over 55% in size
Outline: as §1

[5] = qHTS RealTime-Glo MT Cell Viability Assay in HEK293 cells - 40 hour (AID 1224874); conditions: RealTime-Glo luminescence; max response: active compounds read low; also: nearly all actives have a fitted effect of over 50% in size
Outline: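 Luminescence readout at each listed time point; HEK293, 600 cells/well, RealTime-Glo MT reagent added with cells; compounds pinned (23 nL in DMSO) after 5 h at 37 C; continuous culture at 37 C.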

[6] = A CellTox Green Cytotoxicity Assay to monitor cytotoxicity in HEK293 cells - 24 hour (AID 1224875); also: series mostly up to about 77 µM; nearly all actives have a fitted effect of over 45% in size
Outline: as §2

[7] = A CellTox Green Cytotoxicity Assay to monitor cytotoxicity in HepG2 cells - 16 hour (AID 1224876); also: nearly all actives have a fitted effect of over 45% in size
Outline: (§3)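 HepG2, 600 cells/well premixed w/ CellTox Green; 5 h settle, 37 C/5% CO2; pintool cpd add (DMSO); 37 C, 40 h; fluorescence read at 0, 8, 16, 24, 32, 40 h.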

[8] = qHTS RealTime-Glo MT Cell Viability Assay in HepG2 cells - 32 hour (AID 1224877); also: nearly all actives have a fitted effect of over 55% in size
Outline: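 Viability was tracked continuously by NanoLuc luminescence from prosubstrate reduced by living HepG2 cells, at successive time points over 40 h of compound exposure. Cells with reagent were preincubated 5 h at 37 °C before compound addition.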

[9] = A CellTox Green Cytotoxicity Assay to monitor cytotoxicity in HepG2 cells - 24 hour (AID 1224878); also: nearly all actives have a fitted effect of over 45% in size
Outline: as §3

[10] = A CellTox Green Cytotoxicity Assay to monitor cytotoxicity in HepG2 cells - 40 hour (AID 1224879); also: nearly all actives have a fitted effect of over 40% in size
Outline: as §3
% is scaled to controls: 0 for no effect and ±100 for the full control effect.

C=C[Si](OC)(OC)OC
inactive: Potency [1] | Potency [2] | Potency [3] | outcome [4] | max response [5] 16.1% | Potency [6] | Potency [7] | Potency [8] | Potency [9] | Potency [10]

CC(CCO)CCCC(C)(C)O (centres undefined)
inactive: Potency [1] | Potency [2] | Potency [3] | outcome [4] | max response [5] -6.84% | Potency [6] | Potency [7] | Potency [8] | Potency [9] | Potency [10]

C[C@H]1O[C@@H](n2cc(F)c(=O)[nH]c2=O)[C@H](O)[C@@H]1O
inactive: Potency [1] | Potency [2] | Potency [3] | outcome [4] | max response [5] 0.654% | Potency [6] | Potency [7] | Potency [8] | Potency [9] | Potency [10]

COc1cccc(Br)c1
inactive: Potency [1] | Potency [2] | Potency [3] | outcome [4] | max response [5] -10% | Potency [6] | Potency [8]

CC1=CC(=O)CCC1
inactive: Potency [1] | Potency [2] | Potency [3] | outcome [4] | max response [5] -3.69% | Potency [6] | Potency [7] | Potency [8] | Potency [9] | Potency [10]

C(=C(c1ccccc1)c1ccccc1)c1ccccc1
inactive: Potency [1] | Potency [2] | Potency [3] | outcome [4] | max response [5] 7.28% | Potency [6] | Potency [7] | Potency [8] | Potency [9] | Potency [10]

O=c1[nH]c(=O)n([C@H]2O[C@H](CO)[C@@H](O)[C@@H]2O)cc1/C=C\Br
inactive: Potency [1] | Potency [2] | Potency [3] | outcome [4] | max response [5] 3.79% | Potency [6] | Potency [8] | Potency [9] | Potency [10]

CCCCCCOC(=O)CC(CC(=O)OCCCCCC)(OC(=O)CCC)C(=O)OCCCCCC
inactive: Potency [1] | Potency [2] | Potency [3] | outcome [4] | max response [5] 15.3% | Potency [6] | Potency [7] | Potency [8] | Potency [9] | Potency [10]

OCC(O)[C@@H](O)[C@H](O)[C@H](O)CO[C@H]1O[C@H](CO)[C@@H](O)[C@H](O)[C@H]1O (some centres undefined)
inactive: Potency [1] | Potency [2] | Potency [3] | outcome [4] | max response [5] -0.563% | Potency [6] | Potency [8] | Potency [9] | Potency [10]

O=C(O)C1CCC1
inactive: Potency [1] | Potency [2] | Potency [3] | outcome [4] | max response [5] -0.0608% | Potency [6] | Potency [7] | Potency [8] | Potency [9] | Potency [10]

c1ccc(SCCSc2ccccc2)cc1
inactive: Potency [1] | Potency [2] | Potency [3] | outcome [4] | max response [5] 6.54% | Potency [6] | Potency [7] | Potency [8] | Potency [9] | Potency [10]

COCc1ccc(COC)cc1
inactive: Potency [1] | Potency [2] | Potency [3] | outcome [4] | max response [5] 4.98% | Potency [6] | Potency [7] | Potency [8] | Potency [9] | Potency [10]

C=CCSCC1Nc2cc(Cl)c(S(N)(=O)=O)cc2S(=O)(=O)N1 (centres undefined)
inactive: Potency [1] | Potency [2] | Potency [3] | outcome [4] | max response [5] 10.2% | Potency [6] | Potency [7] | Potency [8] | Potency [9] | Potency [10]

OC1OC[C@@H](O)[C@H](O)[C@H]1O (some centres undefined)
inactive: Potency [1] | Potency [2] | Potency [3] | outcome [4] | max response [5] 0.611% | Potency [6] | Potency [8] | Potency [9] | Potency [10]

CC(C)=CC(=O)O
inactive: Potency [1] | Potency [2] | Potency [3] | outcome [4] | max response [5] 10.8% | Potency [6] | Potency [7] | Potency [8] | Potency [9] | Potency [10]

CC(C)(O)c1ccccc1
inactive: Potency [1] | Potency [2] | Potency [3] | outcome [4] | max response [5] -10.8% | Potency [6] | Potency [7] | Potency [8] | Potency [9] | Potency [10]

CO
inactive: Potency [1] | Potency [2] | Potency [3] | outcome [4] | max response [5] 3.26% | Potency [6] | Potency [7] | Potency [8] | Potency [9] | Potency [10]

CC(C)COC(=O)C(C)C
inactive: Potency [1] | Potency [2] | Potency [3] | outcome [4] | max response [5] 3.76% | Potency [6] | Potency [8] | Potency [9]

C=C(C)[C@@H]1CCC2=CC(=O)C[C@@H](C)[C@]2(C)C1
inactive: Potency [1] | Potency [2] | Potency [3] | outcome [4] | max response [5] 3.58% | Potency [6] | Potency [8]

Cc1c(F)cc2c(=O)c(C(=O)O)cn3c2c1CCC3C (centres undefined)
inactive: Potency [1] | Potency [2] | Potency [3] | outcome [4] | max response [5] -0.802% | Potency [6] | Potency [7] | Potency [8] | Potency [9] | Potency [10]

CC(=O)c1ccc(C)cc1
inactive: Potency [1] | Potency [2] | Potency [3] | outcome [4] | max response [5] -0.83% | Potency [6] | Potency [7] | Potency [8] | Potency [9] | Potency [10]

CO[Si](CCCNCCC[Si](OC)(OC)OC)(OC)OC
inactive: Potency [1] | Potency [2] | Potency [3] | outcome [4] | max response [5] 5.67% | Potency [6] | Potency [7] | Potency [8] | Potency [9] | Potency [10]

NS(=O)(=O)c1cc2c(cc1Cl)NC(CSCc1ccccc1)=NS2(=O)=O
inactive: Potency [1] | Potency [2] | Potency [3] | outcome [4] | max response [5] -0.803% | Potency [6] | Potency [7] | Potency [8] | Potency [9] | Potency [10]
